Assay results taken from PubChem BioAssay AID651827 (Vanderbilt Specialized Chemistry Center, 2012).

Test: PubChem AID 651827
Conditions: Ricerca radioligand binding panel, percent inhibition, at 10 µM, stronger effect = higher value

SMILES: CS(=O)(=O)N(CC(=O)NCC1CC1)c1cc(C(F)(F)F)ccc1Cl
- inhibition (Adenosine A2A binding): -8%
- inhibition (Adenosine A3 binding): 1%
- inhibition (EGF receptor binding): 14%
- inhibition (IL-1 receptor binding): 15%
- inhibition (L-type Ca benzothiazepine site): 48%
- inhibition (L-type Ca dihydropyridine site): 36%
- inhibition (Melatonin MT1 binding): 16%
- inhibition (PAF receptor binding): 15%
- inhibition (Purinergic P2Y binding): 20%
- inhibition (Serotonin transporter binding): 15%
- inhibition (Thyroid hormone binding): 16%
- inhibition: -9%
- inhibition (hERG binding): -2%
